In PubChem BioAssay:

Biological target: Left-right determination factor 2 (Homo sapiens) (UniProt O00292)
Assay: small molecules binding LEFTY2 protein – biochemical, small-molecule microarray, 635 nm fluorescence scan, primary screen (AID 1110)
Settings: higher = more signal

Left-right determination factor 2 (Homo sapiens), sequence (O00292 whole entry, looked up): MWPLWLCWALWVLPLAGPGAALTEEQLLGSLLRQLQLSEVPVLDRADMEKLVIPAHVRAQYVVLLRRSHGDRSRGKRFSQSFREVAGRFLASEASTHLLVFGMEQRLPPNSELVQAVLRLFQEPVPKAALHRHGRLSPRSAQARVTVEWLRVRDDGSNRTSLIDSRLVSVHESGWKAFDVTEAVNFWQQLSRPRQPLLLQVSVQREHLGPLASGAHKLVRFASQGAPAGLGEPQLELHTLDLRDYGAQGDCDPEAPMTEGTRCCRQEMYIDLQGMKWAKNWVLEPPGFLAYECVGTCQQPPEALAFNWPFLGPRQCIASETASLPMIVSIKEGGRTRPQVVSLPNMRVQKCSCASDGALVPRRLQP

Structure (SMILES) | composite z-score
O=C1C2C=CC(C(O)Cc3ccccc3)N(Nc3ccc([N+](=O)[O-])cc3)C2C(=O)N1c1ccccc1 (stereo unspecified) | 0.0886
CC(C)C[C@@H]1NC(=O)[C@H](CC(C)C)NC(=O)[C@@]23C(=O)N[C@@H](Cc4ccccc4)C2[C@H](C)[C@@]2(C)O[C@H]2C3/C=C/CC/C=C/CNC1=O (stereo partly specified) | 0.521
COC(=O)[C@@]1(Cc2ccccc2CN=[N+]=[N-])N=C(c2ccc(OCCCO)cc2)O[C@H]1c1ccccc1N=[N+]=[N-] | -0.453
CCOC(=O)C[C@H]1[C@H](OC(=O)Cc2ccc3c(c2)OCO3)[C@@H](NC(=O)c2ccc3ccccc3c2)c2cc(OCCCO)ccc2N1C(=O)Cc1ccc(OC)cc1 | 0.296
C[N+](C)(C)CCCCNC(=O)[C@H]1C[C@H]2C(=O)NCC(=O)N2[C@H]1c1cccc(OCCO)c1 | 1.17
C=C(/C(=C/C[C@@H](OC(=O)c1ccncc1)c1ccc(CO)o1)c1cnc2ccccc2c1)C(C)C | 0.846
CCCNC(=O)[C@@]1(Sc2ccc(C)cc2)CC(=O)N(Cc2ccccc2Cl)[C@@H]1c1ccc(CO)cc1 | 0.546
COC(=O)Cn1c(C(=O)N2CCCC2)cc2c1C[C@H]1CN(C(=O)c3ccccc3)[C@@](Cc3ccccc3)(C(=O)OC)[C@@H]21 | -0.0875
NC(=O)NCC#Cc1ccc2c(c1)[C@]1(C(=O)N2)[C@H](C(=O)N2CCCCCCC2)[C@H]2C(=O)O[C@H](c3ccccc3)[C@H](c3ccccc3)N2[C@@H]1c1ccccc1OCCO | 1.46
Cc1ccc(S[C@]2(C(=O)NCCCN(C)C)CC(=O)N(C3CCCCC3)[C@@H]2c2ccc(CO)cc2I)cc1 | -0.848
CCN1C(C)=C(C(=O)OC)[C@@H](c2ccccc2)N2C(=O)[C@@]3(C(=O)OC)O[C@@]12[C@@H]1C(=O)N(C)C(=O)[C@@H]13 | 0.72
CO[C@H]1COC(=O)[C@H](C)NC(=O)CC=C[C@@H](C)[C@H](NS(=O)(=O)c2ccc(C)cc2)COC(=O)CC=C[C@@H]1C | 0.285
Cc1ccc(S(=O)(=O)N[C@H]2COC(=O)CC=C[C@H](C)COC(=O)N[C@@H](C)C(=O)CC=C[C@@H]2C)cc1 | 1.05
CN1C2C=C(c3ccc(CO)cc3)C(C3C(=O)N(C(N)=O)C(=O)C32)C1c1cccs1 (stereo unspecified) | 0.217
CCCC=C(CCC)[C@@H](NS(=O)(=O)c1ccc(C(F)(F)F)cc1)c1ccc(-c2ccccc2)cc1 | 0.34
CO[C@H]1COC(=O)[C@@H](C)NC(=O)CC=C[C@@H](C)[C@H](OC)COC(=O)CC=C[C@@H]1C | 1.39
C=CCC(OC(C)=O)[C@@H]1[C@@H](N(Cc2cc3ccccc3o2)C(=O)Cc2ccc(F)cc2)c2cc(OCCCO)ccc2N1C(=O)c1ccc(-c2ccccc2)cc1 (stereo partly specified) | -0.159
Cc1ccc(N2C(=O)c3ccccc3[C@@H](C(=O)NCc3ccccc3)[C@@H]2c2ccc(CO)cc2)nc1 | -0.292

Structure (SMILES) | composite z-score
CCCC[C@@H]1C[C@H]1[C@@H](NC(=O)c1ccccc1)c1ccccc1C(F)(F)F | -0.641
CN1C(=O)C2C=CC(C(O)c3ccc(N(C)C)cc3)N(Nc3ccc([N+](=O)[O-])cc3[N+](=O)[O-])C2C1=O (stereo unspecified) | 0.371
O=C1C2C=CC(C(O)C#Cc3ccccc3)N(Nc3ccccc3)C2C(=O)N1c1ccccc1 (stereo unspecified) | -0.365
Cc1ccc(S[C@]2(C(=O)NCCN3CCOCC3)CC(=O)N(C3Cc4ccccc4C3)[C@@H]2c2ccc(CO)cc2I)cc1 | -1.71
O=C1O[C@@H](c2ccccc2)[C@@H](c2ccccc2)N2[C@@H](c3ccc(O)cc3)[C@]3(C(=O)Nc4ccccc43)[C@@H](C(=O)N3CCN(c4ncccn4)CC3)[C@H]12 | -0.389
C=CC[C@]1(C(=O)NCC(O)CO)N=C(c2ccc(OCCCO)cc2)O[C@H]1c1ccccc1 (stereo partly specified) | -0.418
CC[C@@H]1C=C(C(=O)O)[C@H](c2ccccc2)N1S(=O)(=O)c1ccc([N+](=O)[O-])cc1 | -0.52
CN1CCC(CCCO)=CC1C1CC1 (stereo unspecified) | 0.637
C=CC[C@]1(C(=O)N2CCCCC2)N=C(c2ccc(OCCCO)cc2)O[C@H]1c1ccccc1N=[N+]=[N-] | 0.218
COc1cccc([C@@H]2[C@@H](C)CC[C@H]3C(=O)N4[C@H](c5cccc(OC)c5)[C@@H](C)CC[C@H]4C(=O)N23)c1 | 0.767
COCCOC(=O)N1C(=O)[C@@]2(c3cc(C#CC4=CCCCC4)ccc31)[C@H](c1ccc(O)cc1)N1[C@H](c3ccccc3)[C@H](c3ccccc3)OC(=O)[C@H]1[C@@H]2C(=O)N1CCCCCCC1 | 0.8
C=CCC(OC(C)=O)[C@@H]1[C@@H](N(Cc2cccc3ccccc23)C(=O)c2ccc(C)cc2)c2cc(OCCCO)ccc2N1C(=O)c1ccc(-c2ccccc2)cc1 (stereo partly specified) | 0.111
C=CCN1C(=O)[C@]2(O[C@H](CCn3cc(CCO)nn3)[C@@H]([Si](C)(C)c3ccc(OC)cc3)[C@@H]2C)c2cc(NC(=O)c3ccc(OC)cc3)ccc21 | 0.774
CC(=O)NCCCC[C@@H]1NC(=O)[C@@H]2C[C@H](C(=O)NCCCCCCN(C)C)[C@H](c3ccc(O)cc3)N2C1=O | 0.73
CO[C@@H]1COC(=O)[C@H](COCc2ccccc2)NC(=O)CC=C[C@@H](C)[C@H](OC)COC(=O)[C@H](COCc2ccccc2)NC(=O)CC=C[C@H]1C | 0.644
COCCOC(=O)N1C(=O)[C@@]2(c3ccccc31)[C@H](C(=O)N1CCc3cc(OC)c(OC)cc3C1)[C@H]1C(=O)O[C@H](c3ccccc3)[C@H](c3ccccc3)N1[C@@H]2c1ccccc1OCCO | 0.284
C=C(CCCC)/C(=C/C[C@@H](OC(=O)c1ccncc1)c1cccc(OCCO)c1)c1cc(C(=O)OC)ccc1OC | 0.725
C#CCCCON=C1C[C@@H](O)[C@@H](O)[C@@H]2[C@@H]3C(=O)N(Cc4ccc5c(c4)OCO5)C(=O)[C@@H]3CC[C@@H]12 | 0.448
